# Screening results deposited in PubChem BioAssay by Broad Institute.
# Sampled rows, rich in hits. Any-hit rate of the full collection: about 3.1%.
# PAX8 inh HTS: inhibitors of PAX8 transcriptional activity in RMG-I cells; AID 652154; inhibition, % at 12.6 µM; 360,000 compounds, 1.2% hits; RMG-I TPO-luciferase reporter, SteadyGlo, 24 h;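 active = mean replicate inhibition at least 60% with every replicate also reaching 60%; inconclusive = only one of the two criteria is met; inactive = mean below 60% and not all replicates reaching 60%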;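 note: luciferase light reporting Pax8 driven TPO promoter activity; plate controls were median of neutral control wells for no effect and mitoxantrone controls for full effect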
# EWS-Fli inh: blocks EWS/Fli oncoprotein-driven transcription; A673 NR0B1-luciferase reporter, viability-normalised; 350,000 compounds, 0.67% hits; inhibition, % at 12.6 µM; AID 651661;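 active = mean inhibition of at least 50% after viability correction, with every replicate also passing that limit; inconclusive = mean reaches 50% but only one of two replicates passes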;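 note: firefly luciferase signal divided by Alamar Blue viability fluorescence both relative to DMSO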
# miR-122 sensor: inhibitors of miR-122 in Huh7 cells | activation (reporter increase), % at 12.5 µM | 340,000 compounds, 0.3% hits | Huh7 miR-122 Renilla luciferase sensor, 48 h; neutral wells = 0, positive control = 100;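 active = mean replicate activation score at least 90 and every replicate individually at or above 90; inconclusive = only one of the two criteria met; inactive = neither criterion met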;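 note: higher luciferase means less miR-122 activity so hits act as miR-122 inhibitors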
# Env fusion inh: inhibitors of HIV Env-mediated cell fusion. AID 651610. 360,000 compounds, 1.1% hits. inhibition, % at 12.3 µM. HeLa-JRFL Env/CEM21 cell fusion, luciferase;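 active = mean replicate inhibition score of at least 50 and every replicate individually at or above 50; inconclusive = only one of the two criteria met; inactive = mean below 50 and not all replicates reaching 50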;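 note: 0% = plate neutral controls and 100% = maraviroc near 300 nM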
# INS-1E GSIS act: primary screen for activators of insulin secretion dependent on glucose, INS-1E cells, GLuc reporter luminescence; INS-1E GLuc reporter insulin secretion, 2-3 h; activation, % at 16.6 µM; 370,000 compounds, 0.61% hits;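 active = lowest replicate activation of at least 40%, so every replicate reaches that level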;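 note: 0% = median of neutral control wells and 100% = median of IBMX positive control wells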
# Statin myotox sup: suppressors of simvastatin-induced myotoxicity in C2C12 myotubes; ATP luminescence, 48 h; scaled: DMSO 0, geranylgeraniol control 100; rescue of ATP level, % at 7.49 µM; 330,000 compounds, 0.78% hits;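 active = mean ATP rescue above about 67%, or every replicate alone reaching that limit, limit read from the data, passing the limit was not always enough; inconclusive = no clear call, values can overlap the other calls; inactive = mean under the limit and some replicate under it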;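 note: myotubes were challenged with 10 µM simvastatin during compound exposure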
# Numbers without * were called inactive; ? = inconclusive; . = no result shown; [ ] = dose if it differs, or a comment.
SMILES,PAX8 inh HTS,EWS-Fli inh,miR-122 sensor,Env fusion inh,INS-1E GSIS act,Statin myotox sup
C[C@@H]1CN([C@@H](C)CO)C(=O)c2cc(NS(=O)(=O)c3ccc(F)cc3)ccc2O[C@H]1CN(C)Cc1ccncc1,-16.5,11.4,1.7[16.7 µM],.,1.9,-11.3
C[C@@H]1CN([C@H](C)CO)C(=O)Cc2cc(NS(C)(=O)=O)ccc2O[C@@H]1CN(C)S(=O)(=O)c1ccccc1,-10.0,6.0,6.6[16.7 µM],-8.7[16.7 µM],7.4,9.9
CO[C@H]1CN(C)C(=O)c2ccc(NC(=O)C3CC3)cc2OC[C@@H](C)N(C(C)=O)C[C@@H]1C,-5.5,0.6,.,62.0*[16.7 µM],11.0,-11.1
CN1c2ccc(Br)cc2[C@@H]2[C@@H](CCN2S(=O)(=O)c2cccc(F)c2)[C@@H]1CO,10.4,-1.2,2.6[16.7 µM],.,-13.4,3.4
COc1cccc(NC(=O)N(C)C[C@H]2Oc3cc(/C=C/c4ccccc4)ccc3S(=O)(=O)N([C@@H](C)CO)C[C@H]2C)c1,.,-3.9,.,5.8[16.7 µM],18.4,3.5
C[C@H](CO)N1C[C@H](C)[C@H](CN(C)S(C)(=O)=O)OCCCC[C@H](C)Oc2ccc(NC(=O)CCC(F)(F)F)cc2C1=O,3.3,-4.6,3.5[16.7 µM],-15.4[16.7 µM],24.2,-2.4
O=C(Nc1cccc([N+](=O)[O-])c1)c1cc2ccccc2cc1O,77.6*,-11.8,-30.9,35.8,11.3,.
Nc1cc(-c2ccc(Br)cc2)nn1S(=O)(=O)c1ccccc1,6.2,12.9,11.6,?,11.6,-7.5
COc1cc(NC(=O)c2ccccc2)c(OC)cc1Cl,.,.,2.1,.,.,130.3*
COc1ccc(S(=O)(=O)Nc2ccc3c(c2)C(=O)N([C@@H](C)CO)C[C@H](C)[C@@H](CN(C)S(=O)(=O)c2ccc(OC)cc2)O3)cc1,-32.9,-2.9,74.1[16.7 µM],4.6[16.7 µM],0.0,-26.1
CCN1C(=O)[C@H]2[C@H]3CN=C(SCc4ccc(C#N)cc4)N3[C@@](Cc3ccccc3)(C(=O)OC)[C@H]2C1=O,5.3,-4.6,-5.5,-15.5,-6.4,15.1
O=C(C=Cc1ccc2c(c1)OCO2)c1ccccc1,-218.8,-44.9,1.6,-21.8,-21.0,3.2
COc1ccc(/C=N/NC(=O)CCn2cnc(-c3ccccc3)c2-c2ccccc2)cc1OC,5.0,54.4*,64.6,-39.9,17.8,-43.9
Cc1ccccc1S(=O)(=O)N1CC(=O)N2[C@H](CO)[C@H](c3ccc(C#CCC4CCCC4)cc3)[C@@H]2C1,-19.3,8.3,.,.,-18.8,.
CCOC(=O)c1ccsc1NC(=O)CCS(=O)(=O)c1ccccc1,63.8*,-8.5,.,.,14.4,2.3
Cc1ccc(Cn2ncc3c(N4CCN(C)CC4)ncnc32)cc1,3.0,-9.3,.,2.6,0.6,.
COc1ccc(CNC(=O)C[C@H]2C[C@H]3c4cc(NC(=O)CN(C)C)ccc4O[C@H]3[C@H](CO)O2)cc1,3.9,7.3,-2.8[16.7 µM],-11.7[16.7 µM],2.9,9.5
COc1ccc(C(=O)Nc2ccc(S(=O)(=O)N3CCc4ccccc43)cc2)cc1,.,.,16.2,62.1*,.,8.5
Cc1noc(C)c1NC(=O)N(C)C[C@H]1Oc2c(NC(=O)Nc3cccc4ccccc34)cccc2C(=O)N([C@H](C)CO)C[C@H]1C,.,-2.1,6.2[16.7 µM],.,0.7,-6.9
Cc1nn(C)c(C)c1/C=N/NC(=O)CCn1cc([N+](=O)[O-])cn1,-4.6,71.7*,.,2.3,0.8,.
Oc1ccc(-c2nc3ccccn3c2NCc2ccco2)cc1,.,.,-1.0,.,.,80.9*
C[C@@H]1CN([C@H](C)CO)C(=O)c2cc(-c3cncnc3)cnc2O[C@H]1CN(C)C(=O)CN1CCOCC1,-21.9,-1.2,3.4[16.7 µM],.,7.8,-1.0
COc1ccc(S(=O)(=O)N(C)C[C@@H]2OCCCC[C@@H](C)Oc3ccc(NS(=O)(=O)c4ccc(C)cc4)cc3C(=O)N([C@@H](C)CO)C[C@@H]2C)cc1,-11.7,-2.1,15.5[16.7 µM],-51.4[16.7 µM],-1.4,11.0
CCCCOC(=O)n1c(=O)oc2cc(S(=O)(=O)N3CCCCC3)ccc21,.,.,6.7,56.5*,-31.5,1.7
C[C@@H]1CN([C@H](C)CO)C(=O)c2cccc(NC(=O)CCCCCC(=O)Nc3ccccc3N)c2O[C@@H]1CN(C)S(=O)(=O)c1cccs1,10.9,0.4,.,.,21.8,.
SMILES,PAX8 inh HTS,EWS-Fli inh,miR-122 sensor,Env fusion inh,INS-1E GSIS act,Statin myotox sup
O=C(Cc1cccs1)NNC(=O)c1ccccc1Cl,-4.3,-6.4,.,.,14.5,5.0
COC(=O)CCn1nnc(-c2ccc(C(C)C)cc2)n1,-3.4,.,57.1,65.7*,.,-5.9
CCCCCCCCN1C(=O)[C@H](CC(=O)N2CCCCC2)C[C@@]2(C(=O)OC)CCCCC=C12,-10.0,2.7,.,23.4,46.7*,.
CN(C)/C=C1\N=C(c2cccnc2Oc2ccc(Cl)cc2)OC1=O,8.9,18.5,0.0,11.4,.,115.1*
O=C(c1ccc(S(=O)(=O)c2ccc(F)cc2)c([N+](=O)[O-])c1)N1CCCCCC1,-24.2,-13.9,-3.9,44.1,.,.
Cn1cnc([N+](=O)[O-])c1S(=O)(=O)Oc1cccc2ccccc12,79.7*,49.8,1.8,-1.5,21.1,-28.0
C[C@@H]1CCCCO[C@H](CN(C)Cc2ccc(Cl)c(Cl)c2)[C@@H](C)CN([C@@H](C)CO)C(=O)c2cc(NS(C)(=O)=O)ccc2O1,44.1,3.2,-1.1[16.7 µM],-30.2[16.7 µM],-16.5,14.3
Cc1noc(C)c1COC(=O)[C@@H](NC(=O)c1ccccc1)C(C)C,68.5*,-3.5,-4.9,-8.2,5.9,.
CO[C@H]1CN(C)C(=O)c2ccc(NC(C)=O)cc2OC[C@H](C)N(Cc2cccnc2)C[C@@H]1C,.,-2.9,16.6[16.7 µM],.,4.9,6.5
Cc1cccc(C)c1-n1nnnc1-c1nc2cc3ccccc3cc2[nH]c1=O,47.7,54.2*,.,-180.4,7.2,.
CC1(C(=O)Nc2ccc3c(c2)OCCO3)CCN1Cc1csc2ccccc12 (stereo not drawn),-4.1,0.3,-2.9,25.5,-11.3,31.2
CCOC(=O)c1csc(NC(=O)CCS(=O)(=O)c2ccc(Cl)cc2)n1,84.0*,-0.4,-2.0,4.4,7.2,-2.5
NC(=O)[C@@H]1[C@H]2C(=O)O[C@H](c3ccccc3)[C@H](c3ccccc3)N2[C@H](c2ccccc2OCCO)[C@@]12C(=O)Nc1ccccc12,83.8*,23.9,.,-18.7[16.7 µM],.,.
Cc1c(NC(=O)c2ccc([N+](=O)[O-])o2)cccc1-c1nc2ncccc2o1,?,17.0,0.8,-180.1,3.4,106.5*
Cc1nn(-c2cc(N3CCCCC3)ccc2N)c(=O)c2ccccc12,.,.,-6.3,22.7,.,-21.0
Cn1ncc2c(O/N=C(\N)c3ccc(C(F)(F)F)cc3)ncnc21,91.5*,68.3*,-33.1,-16.1,.,17.9
CNC[C@@H]1OCCCC[C@@H](C)Oc2ccc(NS(C)(=O)=O)cc2C(=O)N([C@@H](C)CO)C[C@H]1C,-2.2,-1.4,2.1[16.7 µM],-6.6[16.7 µM],18.5,19.9
Cc1ccc(C)c(CSc2nnc(-c3cccnc3)o2)c1,.,.,355.7*,-18.2,.,2.8
C=CC(=O)N1C/C(=C/c2ccccc2)C(=O)/C(=C\c2ccccc2)C1,79.9*,71.8*,-20.0,78.9*,49.6*,.
Cc1cc(C)cc(OCC(=O)N(C)CC(=O)Nc2ccc(N3CCOCC3)cc2)c1,75.1*,4.5,-0.8,-6.8,6.5,10.0
COc1ccc(C#Cc2ccc3c(c2)[C@]2(C(=O)N3)[C@H](C(N)=O)[C@H]3C(=O)O[C@H](c4ccccc4)[C@H](c4ccccc4)N3[C@@H]2c2ccc(O)cc2)cc1,.,6.7,.,-12.1[16.7 µM],.,.
COCC(=O)Nc1ccc2c(c1)C(=O)N(C)C[C@@H](OC)[C@H](C)CN(C(C)=O)[C@H](C)CO2,.,-7.1,-22.0[16.7 µM],85.3*[16.7 µM],3.8,9.5
CCOC(=O)c1c(C)[nH]c(/C(C)=N/NC(=O)c2cccnc2)c1C,-14.2,-17.2,-2.4,-35.5,10.3,-1.7
